# Laboratory results reported in ChEMBL document CHEMBL2218924, “A broad activity screen in support of a chemogenomic map for kinase signalling research and drug discovery” (Biochem J, 2013).
# Key:
# [1] = target: T1, Ephrin type-A receptor 3 (Homo sapiens) (UniProt P29320); details: at 10 µM
# T1 sequence (whole entry): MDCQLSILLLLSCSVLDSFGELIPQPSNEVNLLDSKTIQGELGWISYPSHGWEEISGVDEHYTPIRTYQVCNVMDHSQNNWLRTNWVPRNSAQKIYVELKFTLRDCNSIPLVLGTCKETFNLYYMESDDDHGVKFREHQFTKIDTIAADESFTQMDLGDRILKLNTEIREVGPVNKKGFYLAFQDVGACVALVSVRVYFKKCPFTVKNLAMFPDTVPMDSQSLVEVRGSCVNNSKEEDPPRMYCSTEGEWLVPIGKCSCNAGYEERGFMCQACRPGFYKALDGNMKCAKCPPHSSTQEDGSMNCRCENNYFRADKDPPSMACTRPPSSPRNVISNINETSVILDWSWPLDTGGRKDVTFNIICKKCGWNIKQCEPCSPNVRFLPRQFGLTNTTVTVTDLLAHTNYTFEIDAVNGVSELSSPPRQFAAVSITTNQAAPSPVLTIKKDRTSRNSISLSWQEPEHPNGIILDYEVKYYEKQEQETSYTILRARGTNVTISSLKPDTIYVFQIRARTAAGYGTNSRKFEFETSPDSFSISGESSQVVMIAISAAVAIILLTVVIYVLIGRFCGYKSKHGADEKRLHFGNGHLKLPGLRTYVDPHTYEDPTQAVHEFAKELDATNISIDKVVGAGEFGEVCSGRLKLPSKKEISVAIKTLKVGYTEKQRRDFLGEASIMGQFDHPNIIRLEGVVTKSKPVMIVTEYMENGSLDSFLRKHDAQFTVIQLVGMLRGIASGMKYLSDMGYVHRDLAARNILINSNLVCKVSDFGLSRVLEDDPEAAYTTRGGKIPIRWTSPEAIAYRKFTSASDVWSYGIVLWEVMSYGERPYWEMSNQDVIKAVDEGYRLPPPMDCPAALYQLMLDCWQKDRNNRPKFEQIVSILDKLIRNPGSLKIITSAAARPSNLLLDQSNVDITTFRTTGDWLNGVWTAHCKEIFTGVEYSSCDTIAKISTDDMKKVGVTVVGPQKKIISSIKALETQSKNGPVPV
# [2] = target: Ephrin type-A receptor 4 (Homo sapiens) (UniProt P54764); details: at 1 µM
# [3] = target: Ephrin type-A receptor 4 (Homo sapiens) (UniProt P54764); details: at 10 µM
# [4] = target: Ephrin type-A receptor 5 (Homo sapiens) (UniProt P54756); details: at 1 µM
# [5] = target: Ephrin type-A receptor 5 (Homo sapiens) (UniProt P54756); details: at 10 µM
# [6] = target: Ephrin type-A receptor 7 (Homo sapiens) (UniProt Q15375); details: at 1 µM
# [7] = target: Ephrin type-A receptor 7 (Homo sapiens) (UniProt Q15375); details: at 10 µM
# [8] = target: T2, Ephrin type-A receptor 8 (Homo sapiens) (UniProt P29322); details: at 1 µM
# T2 sequence (whole entry): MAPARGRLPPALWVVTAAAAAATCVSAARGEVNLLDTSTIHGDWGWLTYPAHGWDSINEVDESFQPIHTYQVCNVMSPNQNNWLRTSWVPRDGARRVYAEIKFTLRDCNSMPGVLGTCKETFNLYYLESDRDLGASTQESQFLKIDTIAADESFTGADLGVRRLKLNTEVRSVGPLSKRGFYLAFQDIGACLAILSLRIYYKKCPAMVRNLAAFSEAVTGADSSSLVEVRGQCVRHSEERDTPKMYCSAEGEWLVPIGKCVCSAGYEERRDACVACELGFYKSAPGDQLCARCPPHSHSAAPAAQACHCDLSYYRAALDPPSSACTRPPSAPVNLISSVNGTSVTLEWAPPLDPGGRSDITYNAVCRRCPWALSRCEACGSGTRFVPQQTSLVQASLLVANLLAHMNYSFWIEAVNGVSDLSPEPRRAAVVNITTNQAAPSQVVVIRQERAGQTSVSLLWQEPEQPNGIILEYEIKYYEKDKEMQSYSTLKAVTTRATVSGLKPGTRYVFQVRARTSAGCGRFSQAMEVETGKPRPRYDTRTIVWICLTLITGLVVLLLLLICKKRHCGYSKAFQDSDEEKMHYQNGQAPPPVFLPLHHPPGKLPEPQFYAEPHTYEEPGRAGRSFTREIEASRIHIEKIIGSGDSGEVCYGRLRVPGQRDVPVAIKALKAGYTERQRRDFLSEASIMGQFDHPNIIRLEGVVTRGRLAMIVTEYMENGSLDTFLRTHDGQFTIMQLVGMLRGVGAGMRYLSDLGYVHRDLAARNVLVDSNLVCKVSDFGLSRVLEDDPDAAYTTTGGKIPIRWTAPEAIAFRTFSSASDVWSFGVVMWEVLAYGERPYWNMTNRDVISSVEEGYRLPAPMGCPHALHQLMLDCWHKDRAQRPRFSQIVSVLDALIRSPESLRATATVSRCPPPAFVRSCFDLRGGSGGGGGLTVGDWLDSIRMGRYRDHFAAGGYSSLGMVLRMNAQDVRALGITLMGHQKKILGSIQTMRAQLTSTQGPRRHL
# [9] = target: T2, Ephrin type-A receptor 8 (Homo sapiens); details: at 10 µM
# [10] = target: T3, Ephrin type-B receptor 1 (Homo sapiens) (UniProt P54762); details: at 1 µM
# T3 sequence (whole entry): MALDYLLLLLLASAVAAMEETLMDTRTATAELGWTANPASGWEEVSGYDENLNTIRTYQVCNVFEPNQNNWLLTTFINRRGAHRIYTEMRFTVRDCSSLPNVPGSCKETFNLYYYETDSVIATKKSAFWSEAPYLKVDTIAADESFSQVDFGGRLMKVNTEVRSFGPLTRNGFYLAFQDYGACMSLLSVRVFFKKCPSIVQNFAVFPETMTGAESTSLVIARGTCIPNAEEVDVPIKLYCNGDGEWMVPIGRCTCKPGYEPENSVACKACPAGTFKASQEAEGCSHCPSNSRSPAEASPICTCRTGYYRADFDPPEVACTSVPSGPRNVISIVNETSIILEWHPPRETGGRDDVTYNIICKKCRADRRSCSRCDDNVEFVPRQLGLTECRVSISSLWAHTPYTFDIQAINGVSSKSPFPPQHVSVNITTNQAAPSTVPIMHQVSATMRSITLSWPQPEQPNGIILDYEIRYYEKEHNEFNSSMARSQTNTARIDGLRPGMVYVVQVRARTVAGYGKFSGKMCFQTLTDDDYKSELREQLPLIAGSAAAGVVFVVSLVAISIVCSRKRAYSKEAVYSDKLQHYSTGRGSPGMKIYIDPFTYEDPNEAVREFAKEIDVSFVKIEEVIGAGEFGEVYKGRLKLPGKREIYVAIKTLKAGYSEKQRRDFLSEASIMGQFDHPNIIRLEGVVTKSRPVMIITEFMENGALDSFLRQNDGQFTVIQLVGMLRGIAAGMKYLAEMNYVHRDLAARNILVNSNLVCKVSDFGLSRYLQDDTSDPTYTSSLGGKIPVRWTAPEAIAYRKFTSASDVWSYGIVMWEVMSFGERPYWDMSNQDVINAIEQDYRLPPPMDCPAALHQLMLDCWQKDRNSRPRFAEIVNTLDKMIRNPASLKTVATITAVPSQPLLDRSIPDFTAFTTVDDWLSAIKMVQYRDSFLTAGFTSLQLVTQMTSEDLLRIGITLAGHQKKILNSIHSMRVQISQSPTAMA
# Ephrin type-A receptor 7 (Homo sapiens), sequence (Q15375 28-998 limits assumed): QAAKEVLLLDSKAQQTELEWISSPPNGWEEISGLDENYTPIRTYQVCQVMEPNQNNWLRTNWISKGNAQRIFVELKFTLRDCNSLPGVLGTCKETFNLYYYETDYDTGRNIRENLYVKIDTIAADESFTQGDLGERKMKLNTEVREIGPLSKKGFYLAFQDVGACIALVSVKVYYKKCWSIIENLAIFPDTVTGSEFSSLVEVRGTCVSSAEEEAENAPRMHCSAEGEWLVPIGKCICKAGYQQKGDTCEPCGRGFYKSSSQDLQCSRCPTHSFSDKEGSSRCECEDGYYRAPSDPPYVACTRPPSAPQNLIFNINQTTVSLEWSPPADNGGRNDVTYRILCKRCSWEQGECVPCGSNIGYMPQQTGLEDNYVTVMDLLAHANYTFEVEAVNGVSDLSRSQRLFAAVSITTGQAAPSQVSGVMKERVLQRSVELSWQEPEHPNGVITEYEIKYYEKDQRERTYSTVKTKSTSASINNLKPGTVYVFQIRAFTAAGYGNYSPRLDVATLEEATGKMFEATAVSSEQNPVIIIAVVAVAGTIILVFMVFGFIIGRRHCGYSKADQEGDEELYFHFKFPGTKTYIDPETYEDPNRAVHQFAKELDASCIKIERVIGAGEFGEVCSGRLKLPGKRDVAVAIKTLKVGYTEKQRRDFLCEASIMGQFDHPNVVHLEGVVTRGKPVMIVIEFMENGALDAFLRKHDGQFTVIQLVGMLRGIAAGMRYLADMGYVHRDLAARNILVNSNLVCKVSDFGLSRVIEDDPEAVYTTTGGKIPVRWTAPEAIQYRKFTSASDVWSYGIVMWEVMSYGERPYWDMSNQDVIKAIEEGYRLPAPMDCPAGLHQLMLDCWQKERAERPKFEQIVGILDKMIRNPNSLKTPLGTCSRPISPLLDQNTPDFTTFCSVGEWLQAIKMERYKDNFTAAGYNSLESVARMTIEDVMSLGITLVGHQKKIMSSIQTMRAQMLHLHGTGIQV
# Ephrin type-A receptor 5 (Homo sapiens), sequence (P54756 whole entry): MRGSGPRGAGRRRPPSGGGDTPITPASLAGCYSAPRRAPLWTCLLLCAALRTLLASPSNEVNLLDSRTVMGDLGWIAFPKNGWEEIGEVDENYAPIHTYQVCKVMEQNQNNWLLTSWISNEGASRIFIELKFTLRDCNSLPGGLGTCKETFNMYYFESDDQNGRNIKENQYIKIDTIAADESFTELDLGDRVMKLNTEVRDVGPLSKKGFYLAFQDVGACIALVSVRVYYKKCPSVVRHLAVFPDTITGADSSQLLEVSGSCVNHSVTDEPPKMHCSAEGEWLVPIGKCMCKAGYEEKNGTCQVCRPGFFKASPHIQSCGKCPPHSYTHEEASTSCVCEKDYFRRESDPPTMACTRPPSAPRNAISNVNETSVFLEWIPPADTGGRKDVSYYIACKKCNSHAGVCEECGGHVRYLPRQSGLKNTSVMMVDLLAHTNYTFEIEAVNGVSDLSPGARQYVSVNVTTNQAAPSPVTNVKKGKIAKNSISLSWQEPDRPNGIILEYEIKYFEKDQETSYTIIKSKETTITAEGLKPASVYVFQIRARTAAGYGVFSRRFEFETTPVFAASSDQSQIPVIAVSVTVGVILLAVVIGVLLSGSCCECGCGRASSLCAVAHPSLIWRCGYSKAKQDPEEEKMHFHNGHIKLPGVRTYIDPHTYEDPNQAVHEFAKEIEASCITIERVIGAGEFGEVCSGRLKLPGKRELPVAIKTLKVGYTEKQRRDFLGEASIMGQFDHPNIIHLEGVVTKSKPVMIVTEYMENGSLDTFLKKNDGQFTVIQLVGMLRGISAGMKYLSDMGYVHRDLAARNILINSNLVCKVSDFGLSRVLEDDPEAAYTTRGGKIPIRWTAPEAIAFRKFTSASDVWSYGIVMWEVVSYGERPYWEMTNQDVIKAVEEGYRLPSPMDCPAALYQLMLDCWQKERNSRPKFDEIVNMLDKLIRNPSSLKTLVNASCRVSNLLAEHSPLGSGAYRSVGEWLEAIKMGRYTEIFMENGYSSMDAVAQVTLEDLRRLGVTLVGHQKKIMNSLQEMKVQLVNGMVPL
# Ephrin type-A receptor 4 (Homo sapiens), sequence (P54764 whole entry): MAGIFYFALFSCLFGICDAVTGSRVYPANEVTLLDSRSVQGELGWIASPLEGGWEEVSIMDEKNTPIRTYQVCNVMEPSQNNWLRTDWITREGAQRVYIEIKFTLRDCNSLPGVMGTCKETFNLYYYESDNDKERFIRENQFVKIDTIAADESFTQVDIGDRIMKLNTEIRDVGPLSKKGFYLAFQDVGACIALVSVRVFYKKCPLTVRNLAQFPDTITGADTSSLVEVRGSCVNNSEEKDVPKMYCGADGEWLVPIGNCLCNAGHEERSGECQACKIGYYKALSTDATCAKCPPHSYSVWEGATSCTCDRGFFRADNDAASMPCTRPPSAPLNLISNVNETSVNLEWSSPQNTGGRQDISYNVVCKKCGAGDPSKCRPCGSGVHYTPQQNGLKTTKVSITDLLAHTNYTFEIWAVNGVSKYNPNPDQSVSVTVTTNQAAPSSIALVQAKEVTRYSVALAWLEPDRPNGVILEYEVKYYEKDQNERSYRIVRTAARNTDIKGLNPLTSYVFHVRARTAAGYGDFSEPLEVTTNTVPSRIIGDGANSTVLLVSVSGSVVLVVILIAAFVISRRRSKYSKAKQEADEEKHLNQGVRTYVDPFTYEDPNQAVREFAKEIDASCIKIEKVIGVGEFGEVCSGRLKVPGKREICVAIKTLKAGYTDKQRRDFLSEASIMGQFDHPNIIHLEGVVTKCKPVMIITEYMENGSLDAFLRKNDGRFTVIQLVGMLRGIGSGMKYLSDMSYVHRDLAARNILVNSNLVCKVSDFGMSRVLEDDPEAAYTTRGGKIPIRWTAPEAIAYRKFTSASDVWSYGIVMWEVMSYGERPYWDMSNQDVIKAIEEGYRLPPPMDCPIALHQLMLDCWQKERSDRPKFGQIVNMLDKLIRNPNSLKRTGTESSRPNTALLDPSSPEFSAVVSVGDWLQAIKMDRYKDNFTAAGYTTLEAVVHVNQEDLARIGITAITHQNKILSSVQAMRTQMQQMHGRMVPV
smiles,measurement,setting,value
O=C1NC(=O)/C(=C/c2ccc3c(c2)OC(F)(F)O3)S1,residual activity,[1],93%
same,residual activity,[2],116%
same,residual activity,[3],105%
same,residual activity,[4],115%
same,residual activity,[5],103%
same,residual activity,[6],89%
same,residual activity,[7],102%
same,residual activity,[8],111%
same,residual activity,[9],99%
same,residual activity,[10],115%
